Assay results from PubChem BioAssay.
Calls of active or inactive are those of the source.

Tests used:
[1] = compound effects on lung adenocarcinoma cell viability – A549, calcein-AM fluorescence, 48 h, basal, profiling panel (AID 1162); conditions: higher = more signal
[2] = compound effects on differentiated 3T3-L1 adipocyte viability – cell-based, 3T3-L1 adipocytes, calcein-AM fluorescence, 48 h, basal, profiling panel (AID 1163); conditions: 3T3-L1 adipocytes viability, higher = more signal
[3] = compound effects on hepatocellular carcinoma cell viability – HepG2, calcein-AM fluorescence, 48 h, basal, profiling panel (AID 1164); conditions: higher = more signal
[4] = compound effects on multiple myeloma cell viability – MM1S, calcein-AM fluorescence, 48 h, basal, profiling panel (AID 1165); conditions: higher = more signal
[5] = calcein-AM signal in unstimulated myeloma cells – cell-based, calcein-AM fluorescence, 48 h, PK04 Diversity Set, profiling panel (AID 1166); conditions: RPMI8226 myeloma viability, higher = more signal;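 note: cells grown under basal conditions without added stimulus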
[6] = JC-1 mitochondrial signal, unstimulated HepG2 cells – cell-based, JC-1 fluorescence, 24 h, 100 nL compound, profiling panel (AID 1167); conditions: HepG2 mitochondrial potential, higher = more signal
[7] = JC-1 mitochondrial signal, unstimulated adipocytes – cell-based, JC-1 fluorescence, 3T3-L1 adipocytes, 24 h, 100 nL compound, profiling panel (AID 1168); conditions: JC-1 mitochondrial fluorescence, higher = more signal, called active from +8 up or from −8 down
[8] = JC-1 mitochondrial signal, unstimulated myeloma cells – cell-based, JC-1 fluorescence, RPMI8226, 24 h, 100 nL compound, profiling panel (AID 1169); conditions: JC-1 mitochondrial potential fluorescence, higher = more signal
[9] = JC-1 mitochondrial signal, unstimulated MM1S myeloma – cell-based, JC-1 fluorescence, 24 h, 100 nL compound, profiling panel (AID 1170); conditions: MM1S mitochondrial potential, higher = more signal
[10] = resazurin metabolic signal in A549 cells – cell-based, resazurin fluorescence, 24 h, PK04 Diversity Set, profiling panel (AID 1171); conditions: A549 viability, higher = more signal, called active from +8 up or from −8 down
Note: test concentration not given here.

SMILES | z-score [1] | z-score [2] | z-score [3] | z-score [4] | z-score [5] | z-score [6] | z-score [7] | z-score [8] | z-score [9] | z-score [10]
C=C(C)[C@@H]1CC=C(C(O)C2C=CC3C(=O)N(c4ccccc4)C(=O)C3N2Nc2ccccc2)CC1 (stereo not given in full) | 1.62 | -0.63 | 1.16 | -0.646 | -1.05 | -1.95 | -0.27 (inactive) | -0.45 | -0.31 | 0.296 (inactive)
COc1ccccc1CN1C(=O)c2ccccc2[C@@]2(Cc3ccccc3N(CC(C)C)C2=O)[C@@H]1c1ccc(CO)cc1 | 0.211 | 0.444 | -0.385 | -0.481 | -0.0712 | -0.204 | 0.211 (inactive) | -0.887 | -0.0409 | -1.03 (inactive)
[N-]=[N+]=NCc1ccccc1C[C@]1(C(=O)N2CCCCC2)N=C(c2ccc(OCCCO)cc2)O[C@H]1c1ccccc1N=[N+]=[N-] | -1.27 | 1.03 | -0.454 | -2.18 | -3.48 | 0.345 | -0.187 (inactive) | -1.16 | -1.07 | -0.6 (inactive)
COCCOC(=O)N1C(=O)[C@@]2(c3ccccc31)[C@H](c1ccccc1OCCO)N1[C@H](c3ccccc3)[C@H](c3ccccc3)OC(=O)[C@H]1[C@@H]2C(=O)N1CCN(c2ncccn2)CC1 | -0.588 | -0.678 | -0.478 | -1.7 | -0.949 | 0.323 | 0.665 (inactive) | -0.929 | -1.36 | -1.05 (inactive)
COc1cc(COC(C)=O)ccc1OC(C)=O | 1.97 | 0.223 | 1.5 | -0.0098 | -1.49 | -0.367 | 0.374 (inactive) | -0.219 | 0.528 | 0.339 (inactive)
C=CCNC(=O)[C@@H]1[C@H]2C(=O)O[C@H](c3ccccc3)[C@H](c3ccccc3)N2[C@H](c2ccccc2OCCO)[C@@]12C(=O)N(C(=O)OCCOC)c1ccccc12 | -0.798 | 0.955 | -1.69 | -2.24 | -3.37 | -0.186 | 0.149 (inactive) | -0.813 | -0.287 | -2.03 (inactive)
O=C1c2ccccc2[C@](Cc2ccccc2I)(C(=O)NCC(F)(F)F)[C@H](c2ccc(CO)cc2)N1Cc1ccccc1Cl | 0.0986 | 0.46 | 0.0068 | -1.06 | -1.55 | 0.798 | 0.149 (inactive) | -0.68 | -1.34 | 1.57 (inactive)
COc1ccc(C#Cc2ccc3c(c2)[C@]2(C(=O)N3)[C@H](C(=O)Nc3nc4ccccc4s3)[C@H]3C(=O)O[C@H](c4ccccc4)[C@H](c4ccccc4)N3[C@@H]2c2ccc(O)cc2)cc1 | -0.151 | 0.341 | 0.949 | -0.561 | -1.37 | -3.71 | -0.298 (inactive) | -1.02 | -1.18 | 0.279 (inactive)
C=CC[C@@]1(C(=O)NCCN2CCOCC2)N=C(c2ccc(OCCCO)cc2)O[C@@H]1c1ccccc1N=[N+]=[N-] | 0.391 | -0.187 | 0.55 | -0.669 | -0.394 | 1.42 | 0.602 (inactive) | -0.244 | -0.322 | -0.0072 (inactive)
O=C1C[C@@](C(=O)NCCN2CCOCC2)(c2ccc([N+](=O)[O-])cc2)[C@@H](c2ccc(CO)cc2)N1CC12CC3CC(CC(C3)C1)C2 | -2.97 | 0.0433 | -3 | -3.83 | -4.23 | -2.04 | -0.907 (inactive) | -0.893 | -0.615 | -2.06 (inactive)
CC(C)=CCCC(C)=CC(O)C1C=CC2C(=O)N(C)C(=O)C2N1Nc1ccccc1 (stereo not given) | -1.81 | -1.39 | -1.35 | -2.56 | -4.09 | -2.66 | 1.29 (inactive) | -0.934 | -1.34 | 0.597 (inactive)
CCC[C@@H]1C[C@@]1(CCC)[C@@H](NC(=O)c1ccccc1)c1cccc(Cl)c1 | -0.927 | -0.546 | -0.0147 | -1.78 | -0.385 | 0.909 | 0.349 (inactive) | 0.466 | -0.0307 | 0.908 (inactive)
NCCCCCCNC(=O)[C@@H]1C[C@@H]2C(=O)NCC(=O)N2[C@@H]1c1ccc(O)cc1 | -1.17 | 0.544 | -1.07 | 0.307 | 0.0172 | -0.479 | 0.172 (inactive) | -0.796 | -0.365 | -0.368 (inactive)
COc1ccccc1CN1C(=O)c2ccccc2[C@@H](C(=O)NC2CC2)[C@@H]1c1ccc(CO)cc1 | 1.44 | -0.348 | 1.26 | 0.467 | -0.376 | 2.33 | 0.171 (inactive) | 0.371 | -0.0698 | 0.469 (inactive)
NC(=O)[C@@H]1[C@H]2C(=O)O[C@H](c3ccccc3)[C@H](c3ccccc3)N2[C@H](c2ccc(O)cc2)[C@@]12C(=O)Nc1ccccc12 | -0.343 | 0.956 | -0.19 | -0.647 | -0.07 | -0.376 | -0.0789 (inactive) | -0.902 | -0.079 | -0.0543 (inactive)
O=C1c2ccccc2[C@](Cc2ccccc2I)(C(=O)NCCN2CCOCC2)[C@H](c2ccc(CO)cc2)N1Cc1ccccc1Cl | 0.537 | 0.261 | 0.63 | -1.66 | -1.88 | 1.77 | -0.585 (inactive) | -0.273 | 0.918 | 0.928 (inactive)

SMILES | z-score [1] | z-score [2] | z-score [3] | z-score [4] | z-score [5] | z-score [6] | z-score [7] | z-score [8] | z-score [9] | z-score [10]
COc1cccc(-c2cccc(=O)o2)c1 | -1.06 | -0.458 | -0.834 | 0.192 | -1.87 | -1.27 | 0.236 (inactive) | 0.812 | 0.0881 | 0.563 (inactive)
CCOC(=O)C1=CC[C@@H](c2ccccc2)N(S(=O)(=O)c2ccc(C)cc2)[C@H]1c1ccccc1C | -1.42 | 0.068 | -0.0628 | -0.247 | -0.734 | 2.59 | -0.134 (inactive) | -0.275 | -0.271 | 2.32 (inactive)
CCCC[C@@H]1C[C@H]1[C@@H](NC(=O)c1cccs1)c1ccc(-c2ccccc2)cc1 | -0.997 | -0.537 | -0.0352 | -0.802 | -0.38 | 0.565 | -1.56 (inactive) | -0.233 | -0.815 | 1.71 (inactive)
C=CCOC(=O)[C@@H]1[C@H]2C(=O)O[C@H](c3ccccc3)[C@H](c3ccccc3)N2[C@H](c2ccc(OCCOC(=O)[C@H]3C[C@H]4C(=O)N5CCC[C@H]5C(=O)N4[C@H]3c3ccc(O)cc3)cc2)[C@@]12C(=O)Nc1ccc(I)cc12 | 0.0077 | 0.205 | -1.02 | -1.75 | -1.31 | -1.7 | 1.24 (inactive) | -0.81 | -1.27 | -0.685 (inactive)
O=C(c1ccccc1)N1C(=O)[C@@]2(Cc3ccccc31)N=C(c1ccc(OCCCO)cc1)O[C@H]2c1ccccc1 | -1.31 | 0.668 | -1.58 | -3.54 | -4.36 | 0.157 | 0.479 (inactive) | -1.19 | -2.17 | -1.62 (inactive)
CCCC[C@@H]1C[C@H]1[C@@H](NC(=O)c1ccccc1)c1ccc(C(=O)OC)cc1 | -0.992 | -0.334 | -0.197 | -1.2 | -2.68 | -2.55 | -1.18 (inactive) | 0.461 | -1.12 | 0.571 (inactive)
COCCOC(=O)N1C(=O)[C@@]2(c3cc(C#Cc4ccc(OC)cc4)ccc31)[C@H](c1ccc(O)cc1)N1[C@H](c3ccccc3)[C@H](c3ccccc3)OC(=O)[C@H]1[C@@H]2C(=O)N1CCc2cc(OC)c(OC)cc2C1 | -0.548 | 1.22 | -0.486 | -0.0636 | -0.063 | 0.793 | 2.76 (inactive) | 0.188 | 0.108 | 0.776 (inactive)
CC1(C)[C@@H]2CC(C(O)C3C=CC4C(=O)N(Cc5ccccc5)C(=O)C4N3n3cnnc3)=C[C@H]1C2 (stereo not given in full) | -0.868 | -0.622 | 0.0607 | -0.0282 | 0.346 | -0.237 | 0.352 (inactive) | -0.124 | -0.649 | 1.18 (inactive)
COc1cc2c(cc1OC)CN(C(=O)[C@H]1[C@@H]3C(=O)O[C@@H](c4ccccc4)[C@@H](c4ccccc4)N3[C@@H](c3ccc(O)cc3)[C@]13C(=O)Nc1ccc(C#CCCO)cc13)CC2 | 0.0351 | 1.04 | -0.162 | -0.233 | -1.46 | -1.46 | 0.292 (inactive) | -0.568 | 0.0874 | 0.125 (inactive)
C=CCC(OC(C)=O)[C@@H]1[C@@H](N(Cc2ccc(-c3ccccc3)cc2)C(=O)Cc2ccc(OC)cc2)c2cc(OCCCO)ccc2N1C(=O)Cc1ccc2ccccc2c1 (stereo not given in full) | 0.247 | 0.358 | 0.71 | -0.391 | -0.252 | 1.25 | -1.73 (inactive) | 0.158 | 0.338 | -0.599 (inactive)
CCC[C@@H]1C[C@@]1(CCC)[C@@H](NS(=O)(=O)c1cccc2cccnc12)c1ccc(Cl)cc1 | 1.54 | -1.13 | 0.112 | 0.0781 | -0.99 | 3.46 | 0.112 (inactive) | 0.137 | -0.855 | -0.132 (inactive)
COc1ccc([Si](C)(C)[C@@H]2[C@@H](CC(=O)N3CCC[C@H]3CO)O[C@]3(C(=O)N(c4ccccc4)c4ccccc43)[C@H]2C)cc1 | 1.61 | 0.93 | -0.259 | -0.011 | 0.17 | 1.29 | -0.181 (inactive) | -0.277 | -0.544 | 1.13 (inactive)
CCC(CC)C(O)C1C=CC2C(=O)NC(=O)C2N1Nc1ccccn1 (stereo not given) | -0.651 | -0.883 | 0.0063 | 0.152 | 0.0749 | -0.29 | -0.414 (inactive) | -0.07 | -0.138 | -0.801 (inactive)
C=CCC(OC(C)=O)[C@@H]1[C@@H](N(Cc2cccc3ccccc23)C(=O)c2ccc(-c3ccccc3)cc2)c2cc(OCCCO)ccc2N1C(=O)c1ccc2ccccc2c1 (stereo not given in full) | -0.525 | -0.526 | -0.62 | 0.279 | -0.494 | 1.62 | -0.693 (inactive) | -0.011 | -0.000791 | 1.09 (inactive)
NC(=O)NCC#Cc1ccc2c(c1)[C@]1(C(=O)N2)[C@H](c2ccc(O)cc2)N2[C@H](c3ccccc3)[C@H](c3ccccc3)OC(=O)[C@H]2[C@@H]1C(=O)O | 0.517 | 0.145 | 0.829 | 0.343 | -1.12 | -1.2 | -1.47 (inactive) | 0.183 | -0.713 | -0.397 (inactive)
